Measurements: PubChem BioAssay (Tox21)
Several values for one entry are separate records, joined by “and”; a condition that tells them apart may be missing. Identical values can stand only once. Results filed as inconclusive are left out. A call without a number means that no potency is given here. A structure can be active in one record and inactive in another. Activity calls are given as the source filed them. Unless noted, calls follow the shape of the dose curve; as a rule, active = well fitted curve in the direction sought with a large enough effect in the repeat runs; inconclusive = weak or mixed curves; inactive = no such curve, though single readings can be large; an effect the other way counts as inactive or inconclusive.

Key:
[1] = qHTS assay to identify small molecule antagonists of the thyroid receptor (TR) signaling pathway (AID 743065); conditions: GH3.TRE-Luc, T3-stimulated luciferase inhibition, 23.5 h; series mostly up to 70.3 µM; also: nearly all actives have a fitted effect of over 55% in size
Summary of the method: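 GH3.TRE-Luc rat pituitary cells (two TREs driving luciferase) were dosed with compound, then stimulated with 1 nM T3 (final) for 23.5 h at 37 C. ONE-Glo luminescence was the read-out, with CellTiter-Fluor fluorescence as the cytotoxicity counter-screen.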

[2] = tested on: thyroid hormone receptor (rat, GH3 cells); test: qHTS assay to identify small molecule agonists of the thyroid receptor (TR) signaling pathway (AID 743066; calls by dose curve); conditions: GH3.TRE-Luc cells, TR agonist luciferase, 24 h; series mostly up to 83.9 µM
[3] = qHTS assay to identify small molecule antagonists of the estrogen receptor alpha (ER-alpha) signaling pathway - cell viability counter screen (AID 743074; calls by dose curve; also: nearly all actives have a fitted effect of over 45% in size); conditions: ERalpha-bla HEK293 viability, CellTiter-Glo luminescence, 18 h; series mostly up to 69.4 µM
[4] = qHTS assay to identify small molecule antagonists of the estrogen receptor alpha (ER-alpha) signaling pathway using the BG1 cell line - cell viability counter screen (AID 743081); conditions: BG1Luc4E2 viability, CellTiter-Fluor, 22 h; series mostly up to 70.3 µM;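 also: compound given together with 17beta-estradiol as the ER stimulus; nearly all actives have a fitted effect of over 45% in size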
Aromatase (Homo sapiens) = Aromatase (Homo sapiens) (UniProt P11511); test: qHTS assay to identify aromatase inhibitors (AID 743083); conditions: MCF-7 aro ERE, testosterone-driven ERE luciferase, 24 h; series mostly up to 70.3 µM; also: nearly all actives have a fitted effect of over 55% in size; also: potency is read from the fitted curve at half-maximal effect
[5] = qHTS assay to identify aromatase inhibitors - cell viability counter screen (AID 743084); conditions: MCF-7 aro ERE viability, CellTiter-Fluor, 24 h; series mostly up to 70.3 µM;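 also: cells stimulated with testosterone during compound exposure; nearly all actives have a fitted effect of over 55% in size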; also: potency is read from the fitted curve at half-maximal effect
[6] = molecular target: Aryl hydrocarbon receptor (Homo sapiens) (UniProt P35869); test: qHTS assay to identify small molecule that activate the aryl hydrocarbon receptor (AhR) signaling pathway (AID 743085); conditions: HepG2 AhR-luc (HG2L7.5c1), luciferase, 24 h; series mostly up to 70.3 µM;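 also: HG2L7.5c1 human HepG2 liver cells with stably integrated DRE-driven firefly reporter; nearly all actives have a fitted effect of over 15% in size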
Summary of the method: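 Measured in HG2L7.5c1 cells: CellTiter-Fluor signal (30 min incubation, 37C) for viability, then luciferase luminescence (30 min, room temperature). Compound contact time was 24 h at 37C, following a 5 h pre-incubation.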

[7] = qHTS assay to identify small molecule that activate the aryl hydrocarbon receptor (AhR) signaling pathway - cell viability counter screen (AID 743086); conditions: HepG2-AhR-luc viability, CellTiter-Fluor, 24 h; series mostly up to 70.3 µM;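 also: HepG2 liver cells carrying the AhR DRE luciferase reporter; nearly all actives have a fitted effect of over 45% in size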
Summary of the method: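 HepG2-AhR-luc (HG2L7.5c1) cells, 4000/well, treated 24 h at 37 C with compound; viability measured as CellTiter-Fluor fluorescence after 30 min in the same wells as the luciferase read.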

[8] = qHTS assay to identify small molecule antagonists of the peroxisome proliferator-activated receptor gamma (PPARg) signaling pathway - cell viability counter screen (AID 743194); conditions: PPARg-bla HEK293H viability, CellTiter-Glo luminescence, 17 h, co-treated with 50 nM rosiglitazone; series mostly up to 62.6 µM; also: nearly all actives have a fitted effect of over 55% in size
Summary of the method: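 Cytotoxicity counter screen in PPARg-bla HEK293H cells, same wells as reporter assay. Compounds plus 50 nM rosiglitazone (final) for 17 h at 37 C, then viability read by CellTiter-Glo luminescence.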

[9] = qHTS assay for small molecule agonists of the antioxidant response element (ARE) signaling pathway - cell viability counter screen (AID 743203; calls by dose curve; also: nearly all actives have a fitted effect of over 55% in size; also: potency is read from the fitted curve at half-maximal effect); conditions: ARE-bla HepG2 viability, CellTiter-Glo luminescence, 16 h; series mostly up to 73.3 µM
Summary of the method: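 Luminescence read-out (CellTiter-Glo, 30 min at room temperature) measured cell viability in the same wells as the ARE beta-lactamase reporter. HepG2 ARE-bla cells were treated with compounds for 16 hrs at 37C/5% CO2.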

[10] = qHTS assay for small molecule activators of the heat shock response signaling pathway - cell viability counter screen (AID 743209); conditions: HSE-bla HeLa viability, CellTiter-Glo luminescence, 5 h; series mostly up to 62.6 µM; also: nearly all actives have a fitted effect of over 50% in size
Summary of the method: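 HSE-bla HeLa; 1500 cells/well; overnight 37 C, 5% CO2; compound 5 h 37 C; LiveBLAzer B/G substrate 2.5 h RT; CellTiter-Glo 30 min RT; luminescence.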

[11] = qHTS assay for small molecule activators of the heat shock response signaling pathway (AID 743210; active = well fitted activation curve with a large enough effect in the signal ratio in the repeat runs, with a control signal flat, not every such curve was filed as active; the % refers to the signal ratio;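 also: HeLa cells with beta-lactamase reporter driven by heat shock elements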); conditions: HeLa HSE-bla reporter, beta-lactamase ratio, 5 h; series mostly up to 62.6 µM
Summary of the method: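 Following overnight attachment, HSE-bla HeLa cells received test compounds for 5 h at 37 C; beta-lactamase activity was then detected via FRET substrate fluorescence.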

[12] = qHTS assay to identify small molecule agonists of the peroxisome proliferator-activated receptor delta (PPARd) signaling pathway - cell viability counter screen (AID 743211); conditions: PPARd-bla HEK293H viability, CellTiter-Glo luminescence, 17 h; series mostly up to 62.6 µM; also: nearly all actives have a fitted effect of over 55% in size
Summary of the method: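 Following 5 h plating at 37 C and 5% CO2, PPARd UAS-bla HEK293H cells took up test compounds for 17 h. Viability was quantified by luminescence 30 min after CellTiter-Glo addition at room temperature.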

[13] = molecular target: Peroxisome proliferator-activated receptor gamma (Homo sapiens) (UniProt P37231); test: qHTS assay to identify small molecule antagonists of the peroxisome proliferator-activated receptor gamma (PPARg) signaling pathway (AID 743191; calls by dose curve; also: nearly all actives have a fitted effect of over 30% in size); conditions: HEK293H PPARg-UAS-bla, beta-lactamase ratio, antagonist, 17 h; series mostly up to 62.6 µM
Summary of the method: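 GeneBLAzer PPARg UAS-bla HEK293H cells, 5 h post-plating, exposed to compounds 17 h at 37C. LiveBLAzer B/G FRET substrate added for 1 h at room temperature; beta-lactamase reporter read by fluorescence intensity.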

[14] = molecular target: Peroxisome proliferator-activated receptor gamma (Homo sapiens) (UniProt P37231); test: qHTS assay to identify small molecule agonists of the peroxisome proliferator-activated receptor gamma (PPARg) signaling pathway (AID 743094; active = well fitted activation curve with a large enough effect in the signal ratio in the repeat runs, not every such curve was filed as active; the % refers to the signal ratio); conditions: HEK293H PPARg-UAS-bla, beta-lactamase FRET ratio, 17 h; series mostly up to 57 µM
Summary of the method: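 HEK293H PPARg-bla cells, 5 h settle at 37C/5% CO2; compound (DMSO) 17 h, 37C; B/G FRET substrate 1 h RT; fluorescence intensity read-out. qHTS format.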

[15] = qHTS assay for small molecule agonists of the antioxidant response element (ARE) signaling pathway (AID 743202; active = well fitted activation curve with a large enough effect in the signal ratio in the repeat runs, not every such curve was filed as active; the % refers to the signal ratio); conditions: HepG2 ARE-bla reporter, beta-lactamase FRET, 16 h; series mostly up to 73.3 µM
Summary of the method: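 HepG2 ARE-bla cells; 16 h treatment at 37 C; FRET-based beta-lactamase fluorescence read after 2 h substrate incubation at room temperature.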

[16] = molecular target: Estrogen receptor (Homo sapiens) (UniProt P03372); test: qHTS assay to identify small molecule antagonists of the estrogen receptor alpha (ER-alpha) signaling pathway (AID 743069; active = well fitted curve in the direction sought with a large enough effect in the signal ratio in the repeat runs, not every such curve was filed as active; the % refers to the signal ratio); conditions: HEK293 ER-alpha-UAS-bla, beta-lactamase ratio, antagonist mode; series mostly up to 69.4 µM
Summary of the method: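 In this cell-based reporter format, GripTite HEK293 cells harbouring ER-alpha-UAS-bla were grown overnight with 2% charcoal-stripped FBS, dosed with DMSO-dissolved compounds, then challenged with 17beta-estradiol. After 18 hr at 37C, beta-lactamase activity was detected by FRET fluorescence.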

[17] = molecular target: Estrogen receptor (Homo sapiens) (UniProt P03372); test: qHTS assay to identify small molecule agonists of the estrogen receptor alpha (ER-alpha) signaling pathway (AID 743075; calls by dose curve); conditions: HEK293 ER-alpha-UAS-bla, beta-lactamase FRET ratio, 18 h; series mostly up to 70.1 µM
[18] = molecular target: Estrogen receptor (Homo sapiens) (UniProt P03372); test: qHTS assay to identify small molecule agonists of the estrogen receptor alpha (ER-alpha) signaling pathway using the BG1 cell line (AID 743079); conditions: BG1Luc4E2 cells, ERE-luciferase agonist, 22 h; series mostly up to 70.3 µM; also: nearly all actives have a fitted effect of over 20% in size
[19] = qHTS assay to identify small molecule antagonists of the estrogen receptor alpha (ER-alpha) signaling pathway using the BG1 cell line (AID 743080; calls by dose curve;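 also: BG1 cells stimulated with 17beta-estradiol alongside compound; nearly all actives have a fitted effect of over 25% in size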); conditions: BG1Luc4E2 ERE-luciferase antagonist mode, luminescence; series mostly up to 70.3 µM
Summary of the method: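 Seeding, 24 h rest, compound transfer from DMSO, 17beta-estradiol addition, 21.5 h incubation, CellTiter-Fluor (30 min, 37 C), then ONE-Glo (30 min, room temperature): this sequence was run on BG1-Luc-4E2 reporter cells.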

Estrogen receptor (Homo sapiens), sequence (P03372 whole entry, looked up): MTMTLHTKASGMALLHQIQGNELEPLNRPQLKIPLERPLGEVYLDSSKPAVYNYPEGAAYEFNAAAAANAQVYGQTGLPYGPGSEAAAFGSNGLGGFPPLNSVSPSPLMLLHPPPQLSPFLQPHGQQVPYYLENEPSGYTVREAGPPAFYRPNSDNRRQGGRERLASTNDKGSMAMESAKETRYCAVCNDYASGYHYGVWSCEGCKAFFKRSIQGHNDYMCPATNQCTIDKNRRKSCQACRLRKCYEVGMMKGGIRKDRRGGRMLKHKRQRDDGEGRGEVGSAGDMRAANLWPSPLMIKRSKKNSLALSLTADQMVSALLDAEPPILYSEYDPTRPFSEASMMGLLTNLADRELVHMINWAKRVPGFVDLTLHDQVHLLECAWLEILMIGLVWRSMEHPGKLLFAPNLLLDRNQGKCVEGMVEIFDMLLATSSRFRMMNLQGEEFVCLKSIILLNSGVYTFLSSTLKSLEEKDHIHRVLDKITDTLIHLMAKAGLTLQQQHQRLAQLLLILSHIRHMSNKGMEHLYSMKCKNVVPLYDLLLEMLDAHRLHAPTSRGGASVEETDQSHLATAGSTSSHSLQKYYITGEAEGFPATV
Peroxisome proliferator-activated receptor gamma (Homo sapiens), sequence (P37231 whole entry, looked up): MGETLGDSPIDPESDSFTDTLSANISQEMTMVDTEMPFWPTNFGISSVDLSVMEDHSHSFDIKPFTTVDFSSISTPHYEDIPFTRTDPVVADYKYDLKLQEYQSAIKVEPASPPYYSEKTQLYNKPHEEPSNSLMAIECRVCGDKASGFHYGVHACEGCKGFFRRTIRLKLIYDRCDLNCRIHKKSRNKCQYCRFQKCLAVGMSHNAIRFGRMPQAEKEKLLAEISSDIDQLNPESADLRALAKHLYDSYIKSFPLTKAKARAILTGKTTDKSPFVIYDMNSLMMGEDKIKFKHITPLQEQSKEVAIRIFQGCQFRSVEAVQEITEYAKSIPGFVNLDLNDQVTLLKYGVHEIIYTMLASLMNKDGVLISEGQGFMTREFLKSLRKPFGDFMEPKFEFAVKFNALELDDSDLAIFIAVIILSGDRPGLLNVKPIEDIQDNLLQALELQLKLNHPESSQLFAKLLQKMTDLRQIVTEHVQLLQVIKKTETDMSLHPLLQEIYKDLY
Aromatase (Homo sapiens), sequence (P11511 whole entry, looked up): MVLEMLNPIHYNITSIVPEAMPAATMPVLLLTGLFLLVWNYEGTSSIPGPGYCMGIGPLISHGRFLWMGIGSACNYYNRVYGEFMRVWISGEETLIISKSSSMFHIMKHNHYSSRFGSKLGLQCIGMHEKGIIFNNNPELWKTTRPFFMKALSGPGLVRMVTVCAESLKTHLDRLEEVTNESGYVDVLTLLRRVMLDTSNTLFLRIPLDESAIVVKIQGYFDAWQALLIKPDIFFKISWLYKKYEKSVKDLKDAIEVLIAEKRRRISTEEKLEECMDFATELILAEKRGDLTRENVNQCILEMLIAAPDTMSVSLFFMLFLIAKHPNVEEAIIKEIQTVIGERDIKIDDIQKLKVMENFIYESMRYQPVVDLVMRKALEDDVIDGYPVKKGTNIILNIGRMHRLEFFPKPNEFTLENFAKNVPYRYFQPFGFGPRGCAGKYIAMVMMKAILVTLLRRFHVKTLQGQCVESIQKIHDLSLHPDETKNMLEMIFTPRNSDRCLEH
Aryl hydrocarbon receptor (Homo sapiens), sequence (P35869 whole entry, looked up): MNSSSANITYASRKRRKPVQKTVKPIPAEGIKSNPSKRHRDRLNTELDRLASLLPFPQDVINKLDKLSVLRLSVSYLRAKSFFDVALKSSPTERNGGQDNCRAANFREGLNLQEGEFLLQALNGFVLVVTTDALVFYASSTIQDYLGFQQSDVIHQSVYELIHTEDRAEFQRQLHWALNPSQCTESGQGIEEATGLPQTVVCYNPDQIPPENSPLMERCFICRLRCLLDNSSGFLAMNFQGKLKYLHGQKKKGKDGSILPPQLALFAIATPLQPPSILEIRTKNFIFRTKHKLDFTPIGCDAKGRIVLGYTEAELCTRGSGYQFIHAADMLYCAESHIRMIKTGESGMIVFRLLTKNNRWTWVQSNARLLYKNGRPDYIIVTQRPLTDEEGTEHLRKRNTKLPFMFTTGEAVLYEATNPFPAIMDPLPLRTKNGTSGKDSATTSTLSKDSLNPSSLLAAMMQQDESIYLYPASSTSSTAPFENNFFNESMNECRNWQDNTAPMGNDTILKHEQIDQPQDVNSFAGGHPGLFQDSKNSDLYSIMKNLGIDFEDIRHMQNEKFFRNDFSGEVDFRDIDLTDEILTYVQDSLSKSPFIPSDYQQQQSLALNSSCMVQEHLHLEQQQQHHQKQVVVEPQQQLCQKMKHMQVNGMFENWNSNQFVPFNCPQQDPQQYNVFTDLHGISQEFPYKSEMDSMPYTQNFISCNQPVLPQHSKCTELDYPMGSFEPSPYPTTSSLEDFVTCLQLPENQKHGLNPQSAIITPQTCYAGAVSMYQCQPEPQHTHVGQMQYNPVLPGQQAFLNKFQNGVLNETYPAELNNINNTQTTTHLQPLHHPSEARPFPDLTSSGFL

SMILES	Potency [1]	outcome [2]	outcome [3]	Potency [4]	Potency (Aromatase (Homo sapiens))	Potency [5]	Potency [6]	Potency [7]	outcome [8]	Potency [9]	outcome [10]	outcome [11]	outcome [12]	outcome [13]	outcome [14]	Potency [15]	Potency [16]	Potency [17]	Potency [18]	outcome [19]
OCc1cccc(Oc2ccccc2)c1	inactive	inactive	inactive	inactive	inactive	inactive	inactive	inactive	inactive	inactive	inactive	inactive	inactive	–	–	–	–	–	–	–
CN(C)CCOC(=O)COc1ccc(Cl)cc1	inactive	inactive	inactive	inactive	inactive	inactive	–	inactive	inactive	–	inactive	inactive	inactive	inactive	–	–	–	–	–	–
CC(=O)OC1CC(C)OC(C)O1 (stereo not given)	inactive	inactive	inactive	inactive	inactive	inactive	inactive	inactive	inactive	inactive	inactive	–	inactive	inactive	–	–	–	–	–	–
CC(O)CC(C)(C)O (stereo not given)	inactive	inactive	–	inactive	inactive	inactive	inactive	inactive	inactive	inactive	inactive	inactive	inactive	–	inactive	inactive	–	–	–	–
CN(C)c1ccc(Cc2ccc(N(C)C)cc2)cc1	inactive	inactive	inactive	inactive	inactive	inactive	–	inactive	inactive	–	inactive	inactive	inactive	inactive	inactive	inactive	–	–	–	–
C=CC[N+](C)(C)CC=C	inactive	inactive	inactive	inactive	inactive	inactive	inactive	inactive	inactive	–	inactive	–	inactive	inactive	–	–	–	–	–	–
Clc1ccccn1	inactive	inactive	inactive	inactive	–	–	–	inactive	inactive	inactive	inactive	inactive	inactive	–	–	inactive	–	–	–	–
COc1ccccc1OCC(O)CO (stereo not given)	inactive	inactive	inactive	inactive	inactive	inactive	inactive	inactive	inactive	inactive	inactive	–	inactive	inactive	–	inactive	–	–	–	–
COCCOC(=O)c1ccccc1C(=O)OCCOC	inactive	inactive	inactive	inactive	inactive	inactive	inactive	inactive	inactive	inactive	inactive	inactive	inactive	inactive	–	inactive	–	–	–	–
CC(C)CC(=O)CC(C)CC(C)C (stereo not given)	inactive	inactive	inactive	inactive	inactive	inactive	–	inactive	inactive	inactive	inactive	inactive	inactive	inactive	–	–	–	–	–	–
CCOC(=O)c1ccc(N)cc1	inactive	inactive	inactive	inactive	inactive	inactive	–	inactive	inactive	–	inactive	inactive	inactive	inactive	inactive	–	–	–	–	–
Cc1ccc(C(C)C)c(O)c1	–	inactive	inactive	inactive	inactive and 54.5 µM (active)	inactive and 61.1 µM (active)	inactive	inactive	inactive	61.1 µM (active) and inactive	inactive	inactive	inactive	inactive	inactive	–	inactive	inactive	inactive	inactive
NC(=S)NNC(N)=S	inactive	inactive	inactive	inactive	inactive	inactive	inactive	inactive	inactive	–	inactive	inactive	inactive	inactive	–	–	–	–	–	–
